Screening data (PubChem)
KCNQ2 enhance – potentiators of rat KCNQ2 potassium channel | CHO-K1 KCNQ2, FluxOR thallium flux fluorescence; hits give high values | B-score at 10 µM | 0.54% of 310,000 active;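 active means fluorescence ratio B-score at least 3 SD of library B-scores, with initial fluorescence B-score within 3 of them, cut at about 5.3 in these data; same plate scores as AID 2156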;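 further: B-score of peak minus minimum over baseline fluorescence ratio after K+ and Tl+ stimulus; positive B-score means potentiation of KCNQ2 with more thallium influx and brighter signal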
KCNQ2 block – rat KCNQ2 potassium channel inhibitors, primary screen, cell-based, CHO-K1, FluxOR thallium flux, B-score; AID 2156, 2009; 1.1% of 310,000 active; 20 min; hits give low values; B-score at 10 µM;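 active means fluorescence ratio B-score at most minus 3 library SDs, with starting brightness B-score within 2 library SDs, cut at about -5.5 in these data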
Kir21 confirm – mouse Kir2.1 channel blockers, retest, confirmation, cell-based, FluxOR thallium flux, duplicate | 41% of 2,300 active | Kir2.1-expressing cells, FluxOR thallium flux fluorescence; hits give low values | Tl flux remaining, % of negative control (hits give low values), % at 10 µM | shares compounds with KCNQ2 enhance;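 active means Primary-screen hit whose thallium flux fell at least 3 control SD below untreated wells in both duplicates, with normal baseline fluorescence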;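 further: 0% = blank wells without stimulus and 100% = stimulated no-compound controls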
HEK293 ctr – alters thallium flux in parental HEK293 cells, Kir2.1 counter-screen; shares compounds with KCNQ2 enhance; FluxOR thallium flux fluorescence; 0% = unstimulated blank wells; FluxOR signal as % of negative control (100 = no effect), % at 10 µM; 19% of 2,300 active; AID 2105;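 active means dye signal at least 3 control SD above or below untreated wells in both duplicates, raw fluorescence within 3, either direction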;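 further: percent is based on the flux ratio of peak minus minimum fluorescence over baseline F0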
CHO-K1 ctr – nonspecific thallium flux increase in parental CHO-K1, confirmation, counter-screen for KCNQ2 potentiator project, cell-based, FluxOR thallium flux, duplicate; shares compounds with KCNQ2 enhance; parental CHO-K1 cells, FluxOR thallium flux fluorescence; zero = vehicle mean+3SD, 100% = vehicle-minus-blank window; activity increase over 3SD of controls, % at 10 µM; 43% of 1,200 active; AID 2282, 2010;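 active means signal rise of at least 3 SD above the untreated control mean, in both duplicate wells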;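 further: counter screen of KCNQ2 potentiator hits so any rise reflects channel-independent effects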
KCNQ1 pot spec – human KCNQ1 channel potentiation off-target, confirmation, selectivity assay for KCNQ2 potentiator project, cell-based, CHO, FluxOR thallium flux; activation over 3SD threshold, % at 10 µM; 28% of 1,200 active; shares compounds with KCNQ2 enhance; CHO KCNQ1 stable, FluxOR thallium flux fluorescence; beyond 3SD, as % of vehicle-control signal;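 active means fluorescence ratio rise of at least 3 SD of vehicle wells above their mean, in both replicate wells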;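 further: 0% = vehicle mean plus 3 SD and 100% = vehicle minus unstimulated blank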
KCNQ2 pot conf – rat KCNQ2 channel potentiators, confirmation, cell-based, CHO, FluxOR thallium flux, duplicate; shares compounds with KCNQ2 enhance; CHO-KCNQ2 cells, FluxOR thallium flux fluorescence; potentiation, less the hit threshold, % at 10 µM; 68% of 1,200 active;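 active means fluorescence ratio rising 3 SD or more over the vehicle control mean in both replicates, plus primary screen hit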;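 further: peak minus minimum thallium fluorescence divided by baseline after K/Tl stimulus; 0% = vehicle mean plus 3 SD and 100% = vehicle minus unstimulated blank difference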
Kir2-1 sel – mouse Kir2.1 channel activation off-target, confirmation, selectivity assay for KCNQ2 potentiator project, cell-based, HEK293, FluxOR thallium flux. shares compounds with KCNQ2 enhance. 2% of 1,200 active. HEK293 Kir2.1, FluxOR thallium flux fluorescence. activity over 3SD threshold, % at 10 µM;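 active means fluorescence ratio rise of at least 3 SD above the vehicle-control mean, seen in both replicates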;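 further: 0% = vehicle mean plus 3 SD and 100% = vehicle minus no-stimulus blank window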
KCNQ2 W236L pot – potentiators of retigabine-insensitive KCNQ2 W236L, mechanism study for KCNQ2 potentiator project, cell-based, rat KCNQ2 W236L, CHO, automated patch clamp; shares compounds with KCNQ2 enhance; automated patch clamp current; current increase over 3SD of negative controls (%), hits give high values, % at 25 µM; 10% of 940 active;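 active means current increase at least 3 SD of the untreated controls above them in both duplicate recordings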
Target sequence (O88943 whole entry W236L, looked up): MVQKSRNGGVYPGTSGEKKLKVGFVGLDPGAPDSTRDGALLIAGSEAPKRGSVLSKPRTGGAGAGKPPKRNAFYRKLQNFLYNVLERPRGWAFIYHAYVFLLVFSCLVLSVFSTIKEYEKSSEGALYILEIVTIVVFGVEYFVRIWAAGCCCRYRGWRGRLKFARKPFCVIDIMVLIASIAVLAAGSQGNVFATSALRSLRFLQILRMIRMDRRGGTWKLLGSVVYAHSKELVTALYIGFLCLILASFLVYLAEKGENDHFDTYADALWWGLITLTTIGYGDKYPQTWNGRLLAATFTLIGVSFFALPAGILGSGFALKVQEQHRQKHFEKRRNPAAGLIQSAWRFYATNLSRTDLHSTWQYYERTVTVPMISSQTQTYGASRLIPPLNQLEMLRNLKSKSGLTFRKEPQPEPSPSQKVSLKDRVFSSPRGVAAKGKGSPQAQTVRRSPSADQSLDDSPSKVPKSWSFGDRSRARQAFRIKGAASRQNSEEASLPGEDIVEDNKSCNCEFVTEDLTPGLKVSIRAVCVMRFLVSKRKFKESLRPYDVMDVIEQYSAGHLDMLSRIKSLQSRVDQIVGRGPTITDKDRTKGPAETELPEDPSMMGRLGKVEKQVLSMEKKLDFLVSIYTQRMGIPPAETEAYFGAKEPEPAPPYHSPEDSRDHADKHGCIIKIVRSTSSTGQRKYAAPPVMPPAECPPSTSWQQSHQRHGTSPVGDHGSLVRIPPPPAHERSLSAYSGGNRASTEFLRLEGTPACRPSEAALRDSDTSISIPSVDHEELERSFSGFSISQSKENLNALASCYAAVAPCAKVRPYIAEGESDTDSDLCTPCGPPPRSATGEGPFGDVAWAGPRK
* = called active by the depositor. Only some compounds are listed: those with a hit (about 1.6% of all), similar ones and a draw of the others.

How did S=c1nc(Cc2ccccc2)[nH]c2ccccc12 do in these assays?
KCNQ2 enhance: 11*; KCNQ2 block: inactive; Kir21 confirm: inactive; HEK293 ctr: 323%*; CHO-K1 ctr: 45*; KCNQ1 pot spec: -13; KCNQ2 pot conf: 40*; Kir2-1 sel: -30; KCNQ2 W236L pot: inactive

What do the screens show for `CCCCN(Cc1cccs1)S(=O)(=O)c1csc(C(N)=O)c1`?
KCNQ2 block: inactive; Kir21 confirm: 46%*; HEK293 ctr: inactive

What do the screens show for `COc1cccc(CC(=O)Nc2ccc3nc(C)sc3c2)c1`?
KCNQ2 block: inactive

How did CC(=O)c1ccc(N(CC(=O)NC2CCCC2)C(=O)CCC(=O)Nc2cc(C)on2)cc1 do in these assays?
KCNQ2 block: inactive

How did CCc1nnc2c(NCCc3ccc(OC)c(OC)c3)nc3ccccc3n12 do in these assays?
KCNQ2 enhance: 11*; KCNQ2 block: inactive; Kir21 confirm: inactive; HEK293 ctr: inactive; CHO-K1 ctr: 9.6*; KCNQ1 pot spec: -14; KCNQ2 pot conf: -22; Kir2-1 sel: -30

How did O=C(NC(NC1CCS(=O)(=O)C1)C(=O)c1cccs1)c1ccccc1 (stereo not given) do in these assays?
KCNQ2 block: inactive

What do the screens show for `O=C(c1cc(-c2ccc(Cl)s2)nc2ccccc12)N1CCCC1`?
KCNQ2 enhance: 0.14; KCNQ2 block: inactive

How did CC1=CCC[C@@H]2[C@@](C)(CC/C(C)=C/C(=O)O)[C@H](C)CC[C@@]12C do in these assays?
KCNQ2 enhance: 15*; KCNQ2 block: inactive; Kir21 confirm: inactive; HEK293 ctr: 136%*; CHO-K1 ctr: 68*; KCNQ1 pot spec: 35*; KCNQ2 pot conf: 7.9*; Kir2-1 sel: -12; KCNQ2 W236L pot: inactive

Results for CCCCCN=C(N)N/N=C/c1c[nH]c2ccc(OC)cc12 ?
KCNQ2 enhance: 8.8*; KCNQ2 block: inactive; Kir21 confirm: inactive; HEK293 ctr: inactive; CHO-K1 ctr: 51*; KCNQ1 pot spec: -18; KCNQ2 pot conf: -43; Kir2-1 sel: -94

How did COc1ccc(CNC(=O)c2csc(Cc3ccc(OC)cc3)n2)cc1 do in these assays?
KCNQ2 block: inactive; Kir21 confirm: 52%*; HEK293 ctr: inactive

What do the screens show for `CN(C)CC/C=C1\c2ccccc2Sc2cc(F)c(Cl)cc21`?
KCNQ2 block: inactive

Results for CC(=O)c1nnn(-c2ccc([N+](=O)[O-])cc2C)c1C ?
KCNQ2 block: inactive

How did Cc1ccc(S(=O)(=O)N2CCN(C(=O)CC(C)n3cncn3)CC2)cc1C (stereo not given) do in these assays?
KCNQ2 block: inactive

What do the screens show for `O=C(Nc1ccc(F)cc1)c1ccccc1NS(=O)(=O)N1CCCC1`?
KCNQ2 enhance: 0.02; KCNQ2 block: inactive

Results for CC(=O)C1=C(C)NC(SCC(=O)c2ccc(Cl)cc2)=C(C#N)C1c1ccco1 (stereo not given) ?
KCNQ2 enhance: 12*; KCNQ2 block: inactive; Kir21 confirm: inactive; HEK293 ctr: inactive; CHO-K1 ctr: -21; KCNQ1 pot spec: 17*; KCNQ2 pot conf: -24; Kir2-1 sel: -37

What do the screens show for `O=C(COc1ccc(Cl)cc1Cl)OCC(=O)N1CCCc2ccccc21`?
KCNQ2 enhance: 0.48; KCNQ2 block: inactive

What do the screens show for `CCOc1ccccc1NC(=O)NC(C)c1ccc2c(c1)OCO2` (stereo not given)?
KCNQ2 enhance: 5.8*; KCNQ2 block: inactive; Kir21 confirm: inactive; HEK293 ctr: inactive; CHO-K1 ctr: 4.2*; KCNQ1 pot spec: 73*; KCNQ2 pot conf: 25*; Kir2-1 sel: -37; KCNQ2 W236L pot: inactive

What do the screens show for `O=C(Nc1ccccc1)N1CCCC1c1cccs1` (stereo not given)?
KCNQ2 block: inactive

What do the screens show for `Cc1ccc(C)c(S(=O)(=O)NCC(=O)Nc2ccc3c(c2)OCO3)c1`?
KCNQ2 enhance: 0.19; KCNQ2 block: inactive

How did COc1ccc(CC(C)N2CCN(Cc3ccccc3)CC2)cc1OC (stereo not given) do in these assays?
KCNQ2 block: inactive

What do the screens show for `Cc1ccc(NCCC(=O)c2cccs2)cc1Cl`?
KCNQ2 block: inactive

What do the screens show for `Cc1nn(-c2ccccc2)c(N2CCCC2)c1/C=N/NC(=S)Nc1ccccc1F`?
KCNQ2 block: inactive

What do the screens show for `Cc1ccccc1CC(=O)N1CCCC1`?
KCNQ2 block: inactive

How did O=[N+]([O-])c1ccc(OCCO)c(P(=O)(c2ccccc2)c2ccccc2)c1 do in these assays?
KCNQ2 enhance: 0.58; KCNQ2 block: inactive

Results for CCN(CC1CCCN(CCc2cccc(F)c2)C1)C(=O)c1cc2ccccc2o1 (stereo not given) ?
KCNQ2 block: inactive

Results for Cc1nc(SCC(=O)N2CCCCC2)c2c(C)c(C)sc2n1 ?
KCNQ2 enhance: 7.4*; KCNQ2 block: inactive; Kir21 confirm: inactive; HEK293 ctr: inactive; CHO-K1 ctr: -10; KCNQ1 pot spec: 100*; KCNQ2 pot conf: 41*; Kir2-1 sel: -35; KCNQ2 W236L pot: inactive

Results for O=C(NNC1=NC2(CCCC2)Cc2ccccc21)c1ccncc1 ?
KCNQ2 block: inactive
